Measured values taken from PubChem BioAssay AID1159580 (chemical genetic matrix, 2015).
Where “and” joins values, the source holds several entries; their conditions need not be identical. Equal entries are not always repeated. In all, about 5,500 compounds went through this assay and about 2,000 (36%) were called active. Another 18% or so got no clear call; they are omitted. No stated cut-off is given here; in the data, active means normalized growth mostly below about 0.91 (no sharp cut-off); inconclusive means no clear call, values can overlap the other calls; inactive means mostly above about 0.92. This is one part of the list.

Assay: chemical genetic growth profiling, strain panel (AID 1159580);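 further: tested at 20 µM; growth read once vehicle control cultures reached saturation at 30 °C; 1 = growth at the plate median or of vehicle wells; lower values mean less growth of the strain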
Details: growth OD

Measured: normalized growth

Cc1ccc(N(CC2=NCCN2)c2cccc(O)c2)cc1
active: S. cerevisiae deletion strains, locus YML032C, strain rad52, hits give low values 0.819 | S. cerevisiae deletion strains, locus YNL250W, strain rad50, hits give low values 0.841 | S. cerevisiae deletion strains, locus YNL298W, strain CLA4, hits give low values 0.899
inactive: S. cerevisiae deletion strains, locus YJR075W, strain HOC1, hits give low values 0.967 | S. cerevisiae deletion strains, locus YKL009W, strain mrt4, hits give low values 0.99 | S. cerevisiae deletion strains, locus YKL068W, hits give low values 1 | S. cerevisiae deletion strains, locus YKL085W, strain MDH1 (second series), hits give low values 1.03 | S. cerevisiae deletion strains, locus YKL085W, strain MDH1, hits give low values 1.03 | S. cerevisiae deletion strains, locus YKL160W, strain elf1, hits give low values 1.01 | S. cerevisiae deletion strains, locus YKL190W, strain CNB1, hits give low values 1.01 | S. cerevisiae deletion strains, locus YKR001C, strain vps1, hits give low values 1.01 | S. cerevisiae deletion strains, locus YKR026C, strain gcn3, hits give low values 1.03 | S. cerevisiae deletion strains, locus YKR091W, strain srl3, hits give low values 1 | S. cerevisiae deletion strains, locus YLL001W, strain dnm1, hits give low values 1 | S. cerevisiae deletion strains, locus YLL026W, hits give low values 1.02 | S. cerevisiae deletion strains, locus YLL041C, strain sdh2, hits give low values 1.01 | S. cerevisiae deletion strains, locus YLR027C, strain aat2, hits give low values 1.01 | S. cerevisiae deletion strains, locus YLR039C, strain RIC1, hits give low values 1.06 | S. cerevisiae deletion strains, locus YLR058C, strain SHM2, hits give low values 1.01 | S. cerevisiae deletion strains, locus YLR102C, strain apc9, hits give low values 1.01 | S. cerevisiae deletion strains, locus YLR113W, strain HOG1, hits give low values 1.04 | S. cerevisiae deletion strains, locus YLR221C, strain rsa3, hits give low values 0.998 | S. cerevisiae deletion strains, locus YLR258W, strain gsy2, hits give low values 1 | S. cerevisiae deletion strains, locus YLR262C, strain YPT6 (second series), hits give low values 1.02 | S. cerevisiae deletion strains, locus YLR262C, strain YPT6, hits give low values 1.02 | S. cerevisiae deletion strains, locus YLR268W, strain sec22, hits give low values 0.947 | S. cerevisiae deletion strains, locus YLR320W, strain mms22, hits give low values 0.987 | S. cerevisiae deletion strains, locus YLR330W, strain CHS5, hits give low values 1.01 | S. cerevisiae deletion strains, locus YLR342W, strain FKS1 (second series), hits give low values 1.04 | S. cerevisiae deletion strains, locus YLR342W, strain FKS1, hits give low values 1.02 | S. cerevisiae deletion strains, locus YLR357W, strain rsc2, hits give low values 1.02 | S. cerevisiae deletion strains, locus YLR370C, strain arc18, hits give low values 1.01 | S. cerevisiae deletion strains, locus YLR371W, strain rom2, hits give low values 1.01 | S. cerevisiae deletion strains, locus YLR384C, strain iki3, hits give low values 1.02 | S. cerevisiae deletion strains, locus YLR418C, strain cdc73, hits give low values 0.955 | S. cerevisiae deletion strains, locus YML016C, strain PPZ1, hits give low values 1.01 | S. cerevisiae deletion strains, locus YML120C, strain ndi1, hits give low values 0.999 | S. cerevisiae deletion strains, locus YML124C, strain tub3, hits give low values 1.02 | S. cerevisiae deletion strains, locus YMR058W, strain fet3, hits give low values 1.02 | S. cerevisiae deletion strains, locus YMR078C, strain ctf18, hits give low values 1 | S. cerevisiae deletion strains, locus YMR125W, strain sto1, hits give low values 1.04 | S. cerevisiae deletion strains, locus YMR129W, hits give low values 1 | S. cerevisiae deletion strains, locus YMR205C, strain PFK2, hits give low values 1.02 | S. cerevisiae deletion strains, locus YMR223W, strain ubp8, hits give low values 0.973 | S. cerevisiae deletion strains, locus YMR231W, strain pep5, hits give low values 1.02 | S. cerevisiae deletion strains, locus YMR263W, strain SAP30, hits give low values 0.989 | S. cerevisiae deletion strains, locus YMR307W, strain GAS1, hits give low values 0.988 and 0.994 | S. cerevisiae deletion strains, locus YNL067W, strain RPL9B, hits give low values 0.967 | S. cerevisiae deletion strains, locus YNL071W, strain lat1, hits give low values 1.01 | S. cerevisiae deletion strains, locus YNL128W, strain TEP1, hits give low values 0.988 | S. cerevisiae deletion strains, locus YNL153C, strain GIM3, hits give low values 0.983 | S. cerevisiae deletion strains, locus YNL175C, strain NOP13, hits give low values 1.02 | S. cerevisiae deletion strains, locus YNL183C, strain NPR1, hits give low values 0.99 | S. cerevisiae deletion strains, locus YNL197C, strain WHI3, hits give low values 1.03 | S. cerevisiae deletion strains, locus YNL209W, strain ssb2, hits give low values 1.04 | S. cerevisiae deletion strains, locus YNL224C, strain SQS1, hits give low values 1.06 | S. cerevisiae deletion strains, locus YNL233W, strain BNI4, hits give low values 0.966 | S. cerevisiae deletion strains, locus YNL248C, strain rpa49, hits give low values 1.03 | S. cerevisiae deletion strains, locus YNL271C, strain bni1, hits give low values 0.998 | S. cerevisiae deletion strains, locus YNL307C, strain MCK1, hits give low values 0.969 | S. cerevisiae deletion strains, locus YNL322C, strain KRE1 (second series), hits give low values 1.01 | S. cerevisiae deletion strains, locus YNL322C, strain KRE1, hits give low values 1 and 0.995 | S. cerevisiae deletion strains, locus YNR049C, strain mso1, hits give low values 1.02 | S. cerevisiae deletion strains, locus YNR052C, strain pop2, hits give low values 0.998 | S. cerevisiae deletion strains, locus YOL006C, strain TOP1, hits give low values 0.967 | S. cerevisiae deletion strains, locus YOL012C, strain htz1 1.24 | S. cerevisiae deletion strains, locus YOL147C, strain pex11, hits give low values 1.01 | S. cerevisiae deletion strains, locus YOR001W, strain rrp6, hits give low values 0.993 | S. cerevisiae deletion strains, locus YOR061W, strain CKA2, hits give low values 1.02 | S. cerevisiae deletion strains, locus YOR069W, strain VPS5, hits give low values 1.06 | S. cerevisiae deletion strains, locus YOR070C, strain gyp1, hits give low values 1 | S. cerevisiae deletion strains, locus YOR080W, strain dia2, hits give low values 1.04 | S. cerevisiae deletion strains, locus YOR083W, strain WHI5 (second series), hits give low values 1.03 | S. cerevisiae deletion strains, locus YOR083W, strain WHI5, hits give low values 0.969 | S. cerevisiae deletion strains, locus YOR106W, strain vam3, hits give low values 1.03 | S. cerevisiae deletion strains, locus YOR136W, strain idh2, hits give low values 1.01 | S. cerevisiae deletion strains, locus YOR144C, strain elg1, hits give low values 1.01 | S. cerevisiae deletion strains, locus YOR184W, strain ser1, hits give low values 0.975 | S. cerevisiae deletion strains, locus YOR231W, strain MKK1, hits give low values 1.02 | S. cerevisiae deletion strains, locus YOR265W, strain rbl2, hits give low values 1 | S. cerevisiae deletion strains, locus YOR270C, strain vph1, hits give low values 1.06 | S. cerevisiae deletion strains, locus YOR290C, strain snf2, hits give low values 1.02 | S. cerevisiae deletion strains, locus YOR316C, strain cot1, hits give low values 1.01 | S. cerevisiae deletion strains, locus YPL051W, strain arl3, hits give low values 1 | S. cerevisiae deletion strains, locus YPL055C, strain LGE1, hits give low values 0.908 | S. cerevisiae deletion strains, locus YPL078C, strain atp4, hits give low values 1.02 | S. cerevisiae deletion strains, locus YPL106C, strain sse1, hits give low values 1.01 | S. cerevisiae deletion strains, locus YPL240C, strain hsp82, hits give low values 1 | S. cerevisiae deletion strains, locus YPL241C, strain CIN2, hits give low values 1.04 and 1.01 | S. cerevisiae deletion strains, locus YPL256C, strain CLN2, hits give low values 1.05 | S. cerevisiae deletion strains, locus YPR119W, strain clb2, hits give low values 1 | S. cerevisiae deletion strains, locus YPR141C, strain kar3, hits give low values 1 | S. cerevisiae deletion strains, locus YPR163C, strain tif3, hits give low values 0.991 | S. cerevisiae deletion strains, locus YPR167C, strain met16, hits give low values 1.01 | S. cerevisiae deletion strains, strain wtn01, hits give low values 0.977 | S. cerevisiae strains, strain wild type, hits give low values 1
